Laboratory results taken from the supplement of paper PMC7366291.
Where a name gives a salt, the structure may show the parent alone. ± gives the standard deviation or the standard deviation of the averaged measurements.

Columns and labels:
Conditions in all cases: 25 µM; exposure: 24-48 hpf
[1] = tested on: Danio rerio Tg(wt1b:EGFP) embryo, pronephros; test: glomerular separation, fold change vs DMSO control; higher = glomeruli further apart (abnormal)
Method in brief: (§1)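 Features are reported as fold changes against the mean of same-day DMSO-treated embryos. Before that, values more than 2 SD away from the feature mean were excluded. The embryos, dechorionated Tg(wt1b:EGFP) zebrafish, had been exposed from 24 to 48 hpf at 28.5°C to 25 μM compound in 0.5% DMSO in HEPES-buffered E3 with 0.003% PTU, and distances and angles came from 16 manually set points on maximum projections of dorsal pronephros images in Fiji.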

[2] = tested on: Danio rerio Tg(wt1b:EGFP) embryo, pronephros; test: glomerular width (mean of left and right), fold change vs DMSO control; higher = wider glomerulus
Method in brief: as §1

[3] = tested on: Danio rerio Tg(wt1b:EGFP) embryo, pronephros; test: fraction of imaged embryos annotated as normal kidney; higher = less nephrotoxic; extreme values may be limits of the assay
Method in brief: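 Embryos of the Tg(wt1b:EGFP) zebrafish line were dechorionated and held in 12-well plates with 25 μM compound in 0.5% DMSO and 5 mM HEPES-buffered E3 containing 0.003% PTU, from 24 to 48 hpf at 28.5°C. Larvae were then anaesthetised with tricaine, set dorsal side up in agarose-filled 96-well plates, and their pronephroi imaged by widefield fluorescence at 470 nm over 10 z-slices. Each value is the fraction of embryos per treatment placed in the normal-kidney category after manual annotation of maximum projections.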

[4] = tested on: Danio rerio Tg(wt1b:EGFP) embryo, pronephros; test: pronephric angle neck segment to proximal convoluted tubule (mean of left and right), fold change vs DMSO control; higher = larger pronephric angle
Method in brief: as §1

O=C(NC(Cc1cc(=O)[nH]c2ccccc12)C(=O)O)c1ccc(Cl)cc1 (stereo unspecified) [Rebamipide]
glomerular separation [1]: 0.748 ± 0.25 | glomerular width [2]: 0.942 ± 0.061 | fraction of imaged embryos annotated as normal kidney [3]: 0.917 | pronephric angle neck segment [4]: 0.972 ± 0.034

CNC(C)CCC=C(C)C (stereo unspecified) [Isometheptene mucate]
glomerular separation [1]: 0.941 ± 0.26 | glomerular width [2]: 0.958 ± 0.039 | fraction of imaged embryos annotated as normal kidney [3]: 0.917 | pronephric angle neck segment [4]: 0.977 ± 0.024

NC[C@H]1CC[C@H](C(=O)O)CC1 [Tranexamic acid]
glomerular separation [1]: 0.901 ± 0.18 | glomerular width [2]: 0.9771 ± 0.0082 | fraction of imaged embryos annotated as normal kidney [3]: 1 | pronephric angle neck segment [4]: 1.05 ± 0.022

C[C@H](CS)C(=O)N1CCC[C@H]1C(=O)O [Captopril]
glomerular separation [1]: 1 ± 0.45 | glomerular width [2]: 1.01 ± 0.042 | fraction of imaged embryos annotated as normal kidney [3]: 1 | pronephric angle neck segment [4]: 1.02 ± 0.09

CCc1ccc(CCOc2ccc(CC3SC(=O)NC3=O)cc2)nc1 (stereo unspecified) [Pioglitazone]
glomerular separation [1]: 1.48 ± 0.83 | glomerular width [2]: 1.03 ± 0.0063 | fraction of imaged embryos annotated as normal kidney [3]: 0.75 | pronephric angle neck segment [4]: 1.03 ± 0.018

O=S(=O)(O)CCS [Mesna]
glomerular separation [1]: 0.716 ± 0.21 | glomerular width [2]: 1.07 ± 0.057 | fraction of imaged embryos annotated as normal kidney [3]: 1 | pronephric angle neck segment [4]: 1.07 ± 0.047

CC(C)(C)NCC(O)COc1cccc2c1CC(O)C(O)C2 (stereo unspecified) [Nadolol]
glomerular separation [1]: 0.664 ± 0.2 | glomerular width [2]: 1.03 ± 0.12 | fraction of imaged embryos annotated as normal kidney [3]: 0.833 | pronephric angle neck segment [4]: 0.908 ± 0.02

CC(CN(C)C)CN1c2ccccc2CCc2ccccc21 (stereo unspecified) [Trimipramine maleate salt]
glomerular separation [1]: 0.996 ± 0.29 | glomerular width [2]: 1.06 ± 0.087 | fraction of imaged embryos annotated as normal kidney [3]: 0.833 | pronephric angle neck segment [4]: 0.972 ± 0.048

COc1ccc2c3c1O[C@H]1C[C@@H](O)C=C[C@@]31CCN(C)C2 [Galanthamine hydrobromide]
glomerular separation [1]: 1.08 ± 0.38 | glomerular width [2]: 1.04 ± 0.0055 | fraction of imaged embryos annotated as normal kidney [3]: 0.917 | pronephric angle neck segment [4]: 0.964 ± 0.029

CCCCC[C@H](O)/C=C/[C@@H]1[C@@H](C/C=C\CCCC(=O)O)[C@@H](O)C[C@H]1O [Dinoprost trometamol]
glomerular separation [1]: 0.881 ± 0.18 | glomerular width [2]: 1.01 ± 0.064 | fraction of imaged embryos annotated as normal kidney [3]: 0.833 | pronephric angle neck segment [4]: 0.975 ± 0.043

CCN(CC)CCOC(=O)C(c1ccccc1)c1ccccc1 [Adiphenine hydrochloride]
glomerular separation [1]: 1.14 ± 0.47 | glomerular width [2]: 0.979 ± 0.026 | fraction of imaged embryos annotated as normal kidney [3]: 0.917 | pronephric angle neck segment [4]: 0.98401 ± 0.00017

CCc1c2c(nc3ccc(OC(=O)N4CCC(N5CCCCC5)CC4)cc13)-c1cc3c(c(=O)n1C2)COC(=O)[C@]3(O)CC [Irinotecan hydrochloride trihydrate]
glomerular separation [1]: 1.09 ± 0.45 | glomerular width [2]: 1.02 ± 0.022 | fraction of imaged embryos annotated as normal kidney [3]: 0.667 | pronephric angle neck segment [4]: 1.02 ± 0.028

COc1ccc2[nH]cc(CCNC(C)=O)c2c1 [Melatonin]
glomerular separation [1]: 0.974 ± 0.26 | glomerular width [2]: 0.989 ± 0.026 | fraction of imaged embryos annotated as normal kidney [3]: 0.917 | pronephric angle neck segment [4]: 1.02 ± 0.056

C[C@H]1NC(=O)NC1=O [Methylhydantoin-5-(D)]
glomerular separation [1]: 0.867 ± 0.33 | glomerular width [2]: 0.991 ± 0.011 | fraction of imaged embryos annotated as normal kidney [3]: 0.917 | pronephric angle neck segment [4]: 1.02 ± 0.02

CN(C)[C@@H]1C(O)=C(C(N)=O)C(=O)[C@@]2(O)C(O)=C3C(=O)c4c(O)ccc(Cl)c4[C@@](C)(O)[C@H]3C[C@@H]12 [Chlortetracycline hydrochloride]
glomerular separation [1]: 1.18 ± 0.35 | glomerular width [2]: 1.04 ± 0.012 | fraction of imaged embryos annotated as normal kidney [3]: 0.583 | pronephric angle neck segment [4]: 0.9692 ± 0.0065

CCCCC1(COC(=O)CCC(=O)O)C(=O)N(c2ccccc2)N(c2ccccc2)C1=O [Suxibuzone]
glomerular separation [1]: 1.48 ± 0.71 | glomerular width [2]: 0.92 ± 0.016 | fraction of imaged embryos annotated as normal kidney [3]: 0.75 | pronephric angle neck segment [4]: 0.992 ± 0.016

CC(C(=O)O)c1ccc(-c2ccccc2)c(F)c1 (stereo unspecified) [Flurbiprofen]
glomerular separation [1]: 5.61 ± 1.3 | glomerular width [2]: 0.48 ± 0.02 | fraction of imaged embryos annotated as normal kidney [3]: 0 | pronephric angle neck segment [4]: 1.96 ± 0.059

CC(C)(O)c1ccccc1CC[C@@H](SCC1(CC(=O)O)CC1)c1cccc(/C=C/c2ccc3ccc(Cl)cc3n2)c1 [Montelukast]
glomerular separation [1]: 0.861 ± 0.26 | glomerular width [2]: 0.925 ± 0.047 | fraction of imaged embryos annotated as normal kidney [3]: 0.833 | pronephric angle neck segment [4]: 1.04 ± 0.026

C[C@H](Cc1cc2c(c(C(N)=O)c1)N(CCCO)CC2)NCCOc1ccccc1OCC(F)(F)F [Silodosin]
glomerular separation [1]: 0.726 ± 0.14 | glomerular width [2]: 0.985 ± 0.067 | fraction of imaged embryos annotated as normal kidney [3]: 0.917 | pronephric angle neck segment [4]: 0.992 ± 0.028
